Our source for the composite z-score, composite Z-score and z-score values is PubChem BioAssay.

For one assay, the target named is Albumin (Bos taurus) (UniProt P02769). Put plainly: compounds binding labelled BSA control protein – biochemical, small-molecule microarray, Alexa647 label, 635/667 nm fluorescence, artefact control for SMM control protein annotation, profiling panel (AID 1118).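 Note: score merges 667 nm emission intensity and signal-to-noise per printed compound spot.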 The note with it: BSA-A647 binding, fluorescence 635 nm, higher = more signal.
Assay [1] is described as follows: probe aXIP binding to arrayed compounds – biochemical, NeuroSMM set, 635/667 nm fluorescence, primary screen (AID 1119).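 Note: probe is the protein aXip251-270 applied at 1 µg/mL to compound-printed slides; binding of probe to printed compounds measured as 667 nm fluorescence plus signal to noise.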 The note with it: small-molecule microarray, higher = more signal, called active from +8 up or from −8 down.
The nature of assay [2]: probe aNOTCH3 binding on compound microarray – biochemical, small-molecule microarray, 635/667 nm fluorescence, primary screen (AID 1120).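 Note: probe is a biotin-tagged antibody raised against NOTCH3 rather than NOTCH3 protein; score merges spot fluorescence near 667 nm with spot signal to noise.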 The settings on record: higher = more signal.
The nature of assay [3]: probe aNOTCH2 binding on compound microarray – biochemical, small-molecule microarray, 635/667 nm fluorescence, primary screen (AID 1121).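 Note: score merges feature fluorescence read at 667 nm with its signal to noise.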 The note with it: higher = more signal.
For assay [4], the target named is Carbonic anhydrase 2 (Homo sapiens) (UniProt P00918). Briefly: compounds binding carbonic anhydrase 2 – biochemical, small-molecule microarray, Alexa647-labelled CAII, profiling panel (AID 1122). The settings on record: CAII-A647 binding fluorescence, higher = more signal.
Assay [5] in a line: COS7 lysate on small-molecule microarray, probe aHis, 635 nm (AID 1123).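 Note: z-score combines 667nm fluorescence intensity with signal-to-noise per printed compound spot.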 The note with it: COS7 cell lysate, fluorescence, higher = more signal.
Assay [6] is described as follows: probe aLAP1 signal on lysate-treated microarray – cell lysate, small-molecule microarray, COS7 lysate, primary screen (AID 1124).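 Note: lysate comes from COS7 cells expressing LAP1 and is applied at 0.3 µg/mL; score merges spot fluorescence near 667 nm with signal-to-noise over triplicate slides.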 The settings on record: probe aLAP1, fluorescence, higher = more signal.
Another assay deals with Sam68 (KHDRBS1). Put plainly: compounds binding KHDRBS1 protein – biochemical, small-molecule microarray, 635 nm fluorescence, primary screen (AID 1125).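 Note: score merges 667 nm channel intensity with signal to noise over triplicate slides.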 The settings on record: higher = more signal.
Assay [7] deals with Chordin-like protein 2 (CHRDL2). Put plainly: compounds binding chordin-like 2 – biochemical, small-molecule microarray, 635 nm fluorescence, primary screen (AID 1126).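 Note: printed compound slides probed with Chrdl2 protein at 4 µg/mL for 1 h at 4 C; score merges 667 nm emission intensity with signal to noise over three replicate slides.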 The settings on record: fluorescence 635 nm, higher = more signal.
The target of assay [8] is Concanavalin-A (Canavalia ensiformis) (UniProt P02866). Put plainly: compounds binding concanavalin A lectin – biochemical, small-molecule microarray, Alexa647 label, 635 nm, artefact control for SMM control protein annotation, primary screen (AID 1127).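 Note: z combines 667 nm emission intensity with signal-to-noise across three replicate slides.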 The note with it: ConA-A647 binding fluorescence, higher = more signal.
A short description of assay [9]: compounds binding Alexa647 anti-His antibody – biochemical, small-molecule microarray, 635 nm fluorescence, artefact control for SMM control protein annotation, primary screen (AID 1128).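 Note: score merges feature fluorescence with signal-to-noise for each printed compound spot.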 The note with it: higher = more signal.
The subject of assay [10] is Human papillomavirus type 1a E7 protein (residues 1-88). Put plainly: HPV1a E7 small-molecule binders, primary screen, biochemical, small-molecule microarray, residues 1-88, 635 nm (AID 1129). The settings on record: small-molecule microarray binding, fluorescence 635 nm; higher = more signal.
In assay [11] the target is Focal adhesion kinase 1 (Homo sapiens) (UniProt Q05397). Put plainly: PTK2 protein binding on printed compound slides – biochemical, small-molecule microarray, 635/667 nm fluorescence, BSA, DTT, primary screen (AID 1130).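 Note: composite of spot emission at 667 nm and signal to noise over triplicate slides.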 The note with it: 635 nm fluorescence, higher = more signal.
Assay [12] concerns Fibrinogen (Alexa647-labelled). Put plainly: Alexa647-fibrinogen binding to printed small molecules – biochemical, small-molecule microarray, 635/667 nm fluorescence, artefact control for SMM control-protein annotation, profiling panel (AID 1131).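 Note: z-score merges 667 nm fluorescence with per-spot signal-to-noise over triplicate slides.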 The settings on record: fibrinogen-A647 binding fluorescence, higher = more signal.
The target of assay [13] is Follistatin (Homo sapiens) (UniProt P19883). Briefly: FST protein binding to printed compounds – biochemical, small-molecule microarray, 635/667 nm fluorescence, primary screen (AID 1132). The note with it: 635 nm fluorescence, higher = more signal.
Assay [14] deals with Fibroblast growth factor 2 (Homo sapiens) (UniProt P09038). Briefly: basic fibroblast growth factor binding to printed compounds – biochemical, small-molecule microarray, 635/667 nm fluorescence, primary screen (AID 1133). The note with it: FGF2, fluorescence 635/667, higher = more signal.
The nature of assay [15]: JC-1 mitochondrial potential readout, lung cancer cells – cell-based, A549, JC-1 fluorescence, basal, 24 h, 100 nL, profiling panel (AID 1138).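 Note: A549 lung adenocarcinoma cells under basal conditions with no added stimulus; test concentration not given here.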 The note with it: higher = more signal.
Another assay deals with Lefty1. Put plainly: Lefty1 protein binding to printed compounds – biochemical, small-molecule microarray, 635/667 nm fluorescence, primary screen (AID 1139). The note with it: fluorescence 635/667, higher = more signal.
The subject of assay [16] is wheat germ agglutinin (Triticum aestivum), Alexa647-labelled. Briefly: Alexa647-WGA lectin binding to printed small molecules – biochemical, small-molecule microarray, 635/667 nm fluorescence, artefact control for SMM control-protein annotation, profiling panel (AID 1140).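 Note: score merges 667 nm feature emission with signal to noise over triplicate slides.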 The settings on record: WGA-A647 binding, 635 nm fluorescence, higher = more signal.
Assay [17] has as its target Luciferin 4-monooxygenase (Photinus pyralis) (UniProt P08659). Put plainly: inhibition of purified Photinus pyralis luciferase – biochemical, luminescence, purified enzyme, 2006 set, primary screen (AID 1141).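 Note: cell-free assay with purified firefly luciferase at 100 ng per well in PBS; test concentration not given here.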 The note with it: purified firefly luciferase, SteadyGlo luminescence, 30 min; higher = more signal, called active from +8 up or from −8 down.

Active and inactive are the calls of the source.

Focal adhesion kinase 1 (Homo sapiens), sequence (Q05397 whole entry, looked up): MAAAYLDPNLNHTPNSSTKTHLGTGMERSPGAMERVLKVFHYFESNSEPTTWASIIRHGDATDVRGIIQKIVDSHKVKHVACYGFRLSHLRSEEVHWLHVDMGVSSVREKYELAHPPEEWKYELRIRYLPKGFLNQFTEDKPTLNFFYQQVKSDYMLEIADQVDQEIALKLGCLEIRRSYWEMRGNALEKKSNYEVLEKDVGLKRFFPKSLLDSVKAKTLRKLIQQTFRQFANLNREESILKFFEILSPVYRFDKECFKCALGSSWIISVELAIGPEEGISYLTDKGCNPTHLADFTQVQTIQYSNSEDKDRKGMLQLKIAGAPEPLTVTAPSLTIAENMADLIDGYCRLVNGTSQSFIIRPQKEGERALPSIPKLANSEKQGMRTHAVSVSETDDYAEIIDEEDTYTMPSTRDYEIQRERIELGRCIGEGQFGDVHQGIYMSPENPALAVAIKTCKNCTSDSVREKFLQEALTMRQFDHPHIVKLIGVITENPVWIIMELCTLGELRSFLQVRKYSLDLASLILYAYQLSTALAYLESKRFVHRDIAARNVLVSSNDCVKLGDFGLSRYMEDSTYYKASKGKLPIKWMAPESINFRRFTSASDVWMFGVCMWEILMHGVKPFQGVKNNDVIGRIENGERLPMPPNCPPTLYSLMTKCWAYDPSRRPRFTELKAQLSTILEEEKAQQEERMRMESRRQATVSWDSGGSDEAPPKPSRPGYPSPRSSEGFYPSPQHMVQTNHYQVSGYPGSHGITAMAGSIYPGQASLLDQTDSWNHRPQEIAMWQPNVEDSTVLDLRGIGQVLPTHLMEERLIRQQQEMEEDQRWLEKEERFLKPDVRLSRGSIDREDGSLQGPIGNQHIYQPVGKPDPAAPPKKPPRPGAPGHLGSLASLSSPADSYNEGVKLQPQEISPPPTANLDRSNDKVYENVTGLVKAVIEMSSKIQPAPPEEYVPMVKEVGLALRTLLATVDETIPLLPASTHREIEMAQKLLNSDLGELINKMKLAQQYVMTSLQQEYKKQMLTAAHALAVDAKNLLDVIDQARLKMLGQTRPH
Concanavalin-A (Canavalia ensiformis), sequence (P02866 whole entry, looked up): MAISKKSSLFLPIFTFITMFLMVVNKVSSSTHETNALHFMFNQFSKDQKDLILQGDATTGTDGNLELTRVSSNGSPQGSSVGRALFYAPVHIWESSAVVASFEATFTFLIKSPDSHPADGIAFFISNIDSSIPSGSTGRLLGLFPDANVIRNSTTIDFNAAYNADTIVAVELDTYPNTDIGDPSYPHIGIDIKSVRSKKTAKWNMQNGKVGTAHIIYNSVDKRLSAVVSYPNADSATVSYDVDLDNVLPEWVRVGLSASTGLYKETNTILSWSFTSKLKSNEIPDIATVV
Luciferin 4-monooxygenase (Photinus pyralis), sequence (P08659 whole entry, looked up): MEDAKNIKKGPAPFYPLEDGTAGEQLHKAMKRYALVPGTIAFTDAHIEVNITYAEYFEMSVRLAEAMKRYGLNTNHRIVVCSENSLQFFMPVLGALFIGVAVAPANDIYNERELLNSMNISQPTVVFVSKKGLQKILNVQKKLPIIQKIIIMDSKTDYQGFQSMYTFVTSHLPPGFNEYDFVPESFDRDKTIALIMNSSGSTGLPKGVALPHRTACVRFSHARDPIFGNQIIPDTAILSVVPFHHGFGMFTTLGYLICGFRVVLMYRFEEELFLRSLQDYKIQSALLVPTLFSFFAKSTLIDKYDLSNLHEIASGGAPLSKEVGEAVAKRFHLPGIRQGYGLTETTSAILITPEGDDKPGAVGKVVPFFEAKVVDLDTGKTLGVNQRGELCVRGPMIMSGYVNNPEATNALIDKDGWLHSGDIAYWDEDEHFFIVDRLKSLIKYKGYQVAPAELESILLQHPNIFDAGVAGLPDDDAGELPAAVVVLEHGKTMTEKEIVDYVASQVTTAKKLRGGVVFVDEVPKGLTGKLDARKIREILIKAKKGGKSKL
Fibroblast growth factor 2 (Homo sapiens), sequence (P09038 whole entry, looked up): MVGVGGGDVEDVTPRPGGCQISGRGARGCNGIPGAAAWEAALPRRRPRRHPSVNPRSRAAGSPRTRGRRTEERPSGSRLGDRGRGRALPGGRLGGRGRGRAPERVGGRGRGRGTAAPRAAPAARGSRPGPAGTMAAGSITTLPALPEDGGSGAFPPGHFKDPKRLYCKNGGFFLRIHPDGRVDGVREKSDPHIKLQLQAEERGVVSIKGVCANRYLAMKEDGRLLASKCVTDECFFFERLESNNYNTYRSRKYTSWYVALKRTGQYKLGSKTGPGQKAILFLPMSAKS
Albumin (Bos taurus), sequence (P02769 whole entry, looked up): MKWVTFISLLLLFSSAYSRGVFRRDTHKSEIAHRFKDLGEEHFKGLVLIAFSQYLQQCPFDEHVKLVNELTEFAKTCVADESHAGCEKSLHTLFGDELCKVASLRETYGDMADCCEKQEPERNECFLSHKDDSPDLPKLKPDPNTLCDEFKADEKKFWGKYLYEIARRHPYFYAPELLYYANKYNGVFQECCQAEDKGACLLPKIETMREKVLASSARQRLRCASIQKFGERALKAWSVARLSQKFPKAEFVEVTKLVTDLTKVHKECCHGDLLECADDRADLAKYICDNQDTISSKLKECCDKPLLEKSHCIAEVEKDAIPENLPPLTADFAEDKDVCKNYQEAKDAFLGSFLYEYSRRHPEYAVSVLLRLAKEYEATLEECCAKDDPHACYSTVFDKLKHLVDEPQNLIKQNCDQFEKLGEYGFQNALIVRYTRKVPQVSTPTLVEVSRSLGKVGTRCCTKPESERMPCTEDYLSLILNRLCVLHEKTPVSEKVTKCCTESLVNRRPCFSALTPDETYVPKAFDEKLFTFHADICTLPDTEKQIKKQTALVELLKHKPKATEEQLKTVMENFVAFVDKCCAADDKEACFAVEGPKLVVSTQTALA
Follistatin (Homo sapiens), sequence (P19883 whole entry, looked up): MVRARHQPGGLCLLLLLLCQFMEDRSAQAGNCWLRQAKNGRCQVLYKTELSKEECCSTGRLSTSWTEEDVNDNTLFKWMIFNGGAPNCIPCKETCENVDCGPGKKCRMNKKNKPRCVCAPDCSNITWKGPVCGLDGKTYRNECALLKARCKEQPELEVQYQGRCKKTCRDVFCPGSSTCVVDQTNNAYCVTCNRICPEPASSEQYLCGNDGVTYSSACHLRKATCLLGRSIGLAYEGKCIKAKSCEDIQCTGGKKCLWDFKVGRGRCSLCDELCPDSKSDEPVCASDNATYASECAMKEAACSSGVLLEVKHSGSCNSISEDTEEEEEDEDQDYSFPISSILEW

As to `O=C/C=C/c1ccccc1Cl`, the composite z-score with Albumin (Bos taurus) is 0.95; in assay [2] it was -0.0259; in assay [3], -0.0866; in assay [4], 0.408; in assay [5], 0.333; in assay [6] it was 0.399. The composite z-score in the assay on Sam68 (KHDRBS1) was -0.764; in assay [7], -0.768; in assay [8], 0.0241; in assay [9], -0.761; in assay [10] it was -0.836; in assay [11] it was 0.878. The composite z-score in assay [12] was 0.0503; in assay [13], 0.0323; in assay [14], -0.517; in the assay with Lefty1, -0.239; in [16], 0.687. Also, in [1], the composite Z-score is -0.02 (inactive). Further, the z-score in assay [15] was 0.653; in [17], -2.21 (inactive).
With `CCCC=C(CCC)[C@@H](NC(=O)c1ccccc1)c1ccccc1`, the composite z-score is -0.399 in the assay with Albumin (Bos taurus); 0.0191 in assay [2]; -0.0633 in assay [3]; -0.247 in assay [4]; 0.341 in assay [5]; 0.139 in assay [6]. Further, the composite z-score is -0.452 in the assay with Sam68 (KHDRBS1); -0.768 in assay [7]; -0.604 in assay [8]; -0.697 in [9]; 0.3 in [10]; 1.04 in [11]. Moreover, the composite z-score is -0.602 in assay [12]; -0.536 in assay [13]; -0.846 in assay [14]; -0.614 with Lefty1; -0.677 in assay [16]. For the same molecule, the composite Z-score in [1] was 0.108 (inactive). In addition, the figures for the z-score in assay [15] and in assay [17] were -1.52 and 0.0419 (inactive), respectively.
Regarding `CN(C)CCCC[C@@H]1NC(=O)[C@@H]2C[C@H](C(=O)NCCCCCNC(=O)CS)[C@H](c3ccc(O)cc3)N2C1=O`, the composite z-score in the assay with Albumin (Bos taurus) was 0.885; in [2], 0.0261; in assay [3], -0.0976; in assay [4] it was 0.58; in [5], 1.18; in [6], 0.24. Besides, the composite z-score was 0.697 with Sam68 (KHDRBS1); 1.07 in assay [7]; 1.15 in [8]; 1.12 in assay [9]; 1.19 in assay [10]; -0.0662 in [11]. Moreover, the composite z-score came out at 0.946 in assay [12]; 1.52 in assay [13]; 1.65 in [14]; 1.65 in the assay with Lefty1; 1.23 in assay [16]. In assay [1], the composite Z-score is 0.0077 (inactive). Also, the values for the z-score in assay [15] and in [17] were 1.3 and -1.11 (inactive), respectively.
With `COCCOC(=O)N1C(=O)[C@@]2(c3cc(C#CCC(C(=O)OC)C(=O)OC)ccc31)[C@H](C(=O)N1CCN(c3ncccn3)CC1)[C@H]1C(=O)O[C@H](c3ccccc3)[C@H](c3ccccc3)N1[C@@H]2c1ccc(O)cc1`, the composite z-score with Albumin (Bos taurus) is 0.752; in [2], -0.0343; in [3] it was -0.0956; in [4] it was 0.55; in [5], 1.48; in [6], 0.695. The composite z-score with Sam68 (KHDRBS1) is 1.3; in assay [7], -0.358; in [8], 1.01; in assay [9], 1.55; in [10], 1.19; in [11], 0.89. Besides, the composite z-score in assay [12] is 0.65; in assay [13], 0.51; in [14], 0.393; with Lefty1 it was 0.72; in assay [16], 1.07. Moreover, in [1], the composite Z-score was 0.394 (inactive). The z-score was 1.95 in assay [15] and -1 (inactive) in assay [17].
`O=C1O[C@@H](c2ccccc2)[C@@H](c2ccccc2)N2[C@@H](c3ccccc3OCCO)[C@]3(C(=O)Nc4ccc(C#CC5=CCCCC5)cc43)[C@@H](C(=O)O)[C@H]12`: the composite z-score was 0.664 in the assay with Albumin (Bos taurus); 0.0563 in [2]; -0.0391 in [3]; 0.549 in assay [4]; 1.67 in [5]; 0.659 in assay [6]. The composite z-score in the assay with Sam68 (KHDRBS1) was 1.33; in assay [7], -0.241; in [8] it was 1.08; in [9], 1.91; in assay [10] it was 1.19; in [11] it was 0.705. Further, the composite z-score in assay [12] worked out at 0.934; in [13], 1.14; in [14] it was 0.301; in the assay with Lefty1, 0.699; in [16] it was 1.17. The composite Z-score in assay [1] is -0.114 (inactive). Further, the values for the z-score in [15] and in assay [17] were -2.32 and -5.86 (inactive), respectively.
For `C=CCc1cccc([C@H]2N[C@H](C(=O)O)CC[C@@H]2C)c1`, the composite z-score is -0.595 with Albumin (Bos taurus); -0.122 in [2]; -0.157 in [3]; 0.0666 in assay [4]; -0.31 in assay [5]; -0.27 in [6]. The composite z-score in the assay with Sam68 (KHDRBS1) is 0.538; in assay [7], 0.843; in [8], 0.0607; in assay [9] it was 0.7; in [10] it was 0.297; in assay [11], 1.34. Further, the composite z-score in assay [12] was 0.172; in [13], 0.648; in assay [14] it was 0.972; with Lefty1, 0.825; in assay [16], -0.173. In assay [1], the composite Z-score was -0.149 (inactive). Also, the figures for the z-score in assay [15] and in [17] were 0.809 and -0.42 (inactive), respectively.
